BoNT A protease: BoNT/A light chain protease inhibitors, primary screen, biochemical, flow cytometry, MLPCN library; Botulinum neurotoxin type A light chain protease (Clostridium botulinum A str. ATCC 3502); multiplex microsphere protease substrate cleavage; 0.17% of 360,000 active; inhibition, % at 10 µM
Bead autofluor: counter-screen for toxin protease inhibitors: compound fluorescence. compound autofluorescence counterscreen, microsphere flow cytometry; active compounds read high. fluorescence intensity (concentration not given with the values). 3.1% of 360,000 active. AID 624483; in the data active = fluorescence intensity above about 16000; inconclusive = no clear call, values can overlap the other calls
CCHFV vOTU inh: CCHFV vOTU protease inhibitors, primary screen, biochemical, Pep-AMC substrate, fluorescence; inhibition, % at 11.5 µM; 0.55% of 370,000 active; in the data active = inhibition above about 30%
BoNT-F LC inh: BoNT/F light chain protease inhibitors, primary screen, biochemical, flow cytometry, MLPCN library; Multiplex microsphere protease cleavage assay; Botulinum neurotoxin type F light chain protease (Clostridium botulinum); 0.22% of 360,000 active; inhibition, % at 10 µM; in the data active = inhibition above about 35%, passing the limit was not always enough; inconclusive = no clear call, values can overlap the other calls
Anthrax LF prot: Bacillus anthracis LF protease inhibitors, primary screen, biochemical, multiplex microsphere, MLPCN library. multiplex microsphere protease cleavage assay. inhibition, % at 10 µM. 0.12% of 360,000 active
SARS 3CLpro inh: SARS-CoV 3CLpro protease inhibitors, primary screen, biochemical, quenched FRET | Replicase polyprotein 1ab (Severe acute respiratory syndrome coronavirus), P0C6X7 | recombinant SARS-CoV 3CLpro, quenched FRET peptide cleavage | inhibition, % at 6 µM | 0.14% of 290,000 active; in the data active = inhibition above about 12%
Of the large screens only hits and unclear results are named; the others gave an inactive call. Most compounds without a hit are left out; they make up all but 3.9% or so of the library. Rule as the data show it, unless noted: active = inhibition above about 30%; inconclusive = no clear call, values can overlap the other calls; inactive = below that.

O=C(O)CC1S/C(=N/N=C/c2ccc(Br)cc2)N(c2ccccc2)C1=O (centres undefined)	none
O=C(c1cc(-c2cccs2)nc2ccccc12)N1CCN(S(=O)(=O)c2ccccc2)CC1	Bead autofluor 16484
O=C(Nc1ccc2c(c1)OCCO2)c1ccccc1F	none
Cc1ccc(S(=O)(=O)N2CC3(C)CN(S(=O)(=O)c4ccc(C)cc4)CC(C)(C2)C3=O)cc1	Bead autofluor 22149
Cc1ccc(NC(=S)N2CCN(C(=O)C3CCCO3)CC2)c(C)c1 (centres undefined)	BoNT A protease inconclusive, Bead autofluor 22658
O=[N+]([O-])c1ccc(/C=N/n2cnc3ccccc32)s1	none
COC(=O)C1=CN(Cc2ccc(OC)cc2)C=C(C(=O)OC)C1c1cc(OC)c(OC)c(OC)c1	BoNT-F LC inh 41 (no result: CCHFV vOTU inh)
CC(C)(C)OC(=O)NCc1ccc(NC(=O)c2nc[nH]c2C(=O)N[C@@H](Cc2ccccc2)C(=O)OCc2ccccc2)cc1	none (no result: SARS 3CLpro inh)
c1csc(CN2CCOCC2)c1	none
CCCN(c1ccc(OCC)cc1)S(=O)(=O)c1ccc2c(c1)CCN2C(=O)CCC(=O)O	none
COc1cc(CNCCN(C)C)c(Br)cc1OCC(=O)NCc1ccccc1	none
CCOC(=O)c1oc2ccccc2c1NC(=O)c1ccc(S(=O)(=O)N(C)C)cc1	Bead autofluor 20341
Cc1cc(-c2nc3ccccc3s2)ccc1N	none (no result: SARS 3CLpro inh)
Cc1cccc(Oc2cnn(C(C)(C)C)c(=O)c2Cl)c1	none
COC(=O)C1=C(C)N(C)C(=NCc2ccccc2)NC1CCc1ccccc1 (centres undefined)	none (no result: BoNT A protease, Bead autofluor, BoNT-F LC inh, Anthrax LF prot, SARS 3CLpro inh)
COC(=O)C1CN(C2CCCC2)CCS(=O)(=O)N1Cc1cn(Cc2ccc(C)cc2)nn1 (centres undefined)	none (no result: BoNT A protease, Bead autofluor, BoNT-F LC inh, Anthrax LF prot, SARS 3CLpro inh)
Cc1cccc(NC(=O)c2cc3n(n2)C(C(F)(F)F)CC(c2ccc4c(c2)OCO4)N3)c1 (centres undefined)	Bead autofluor 22193
Cc1cc(C)c(OCC(=O)OCC(=O)N(C)C2CCS(=O)(=O)C2)c(C)c1 (centres undefined)	none (no result: SARS 3CLpro inh)
Cc1cc(C(=O)Nc2sc3c(c2C#N)CCCC3)no1	none
Cc1ccc(C(=O)NCC(=O)OCC(=O)Nc2ccc(Cl)cc2C(F)(F)F)cc1C	BoNT-F LC inh 38
CCCC(=O)Nc1nn(CCC)c2nc3ccccc3cc12	Bead autofluor 21458
C=CCn1c(SCC(=O)Nc2cccc3ccccc23)nnc1-c1cnccn1	Bead autofluor 16132
Nc1nc(F)nc2c1ncn2[C@@H]1O[C@H](COP(=O)(O)O)[C@@H](O)[C@@H]1O	none (no result: BoNT A protease, Bead autofluor, BoNT-F LC inh, Anthrax LF prot, SARS 3CLpro inh)
Cc1ccc(OCc2nnc(SCC(=O)Nc3ccc4c(c3)OCO4)n2Cc2ccco2)cc1	none (no result: BoNT A protease, Bead autofluor, BoNT-F LC inh, Anthrax LF prot, SARS 3CLpro inh)
Cc1cccc(NC(=O)CSc2nnc(-c3cnccn3)n2Cc2ccco2)c1	BoNT A protease inconclusive, Bead autofluor 23296
CC1=CCC(C(=O)O)C(C(=O)NC2CCCCC2)C1 (centres undefined)	none
CCC(C)NC(=O)c1cnn2c1NC(c1ccc3c(c1)OCO3)CC2C(F)(F)F (centres undefined)	Bead autofluor 19687
CN1CCN(S(=O)(=O)c2ccc(C(=O)NC3CCCCC3)cc2)CC1	none (no result: SARS 3CLpro inh)
N#CCC[C@H]1CC[C@]2(CCCN(S(=O)(=O)c3ccccc3)C2)O1	none (no result: BoNT A protease, Bead autofluor, BoNT-F LC inh, Anthrax LF prot, SARS 3CLpro inh)
Cc1ccc(-c2nc3cc(N)ccc3o2)cc1	Bead autofluor 23399
CC(C)(C)c1ccc(C(CC(=O)O)NC(=O)C23CC4CC(CC(C4)C2)C3)cc1 (centres undefined)	none
O=C(Cn1nc(-c2cccc(Cl)c2)ccc1=O)Nc1ccc(C(=O)NC2CC2)cc1	none
O=C(N[C@@H]1C[C@@H]2O[C@@H](CO)CC[C@@H]2O[C@@H]1CCc1ccc(-c2ccccc2)cc1)c1cnccn1	none (no result: BoNT A protease, Bead autofluor, BoNT-F LC inh, Anthrax LF prot, SARS 3CLpro inh)
O=C(NCc1ccc2c(c1)OCO2)c1cc(-n2cnnc2)ccc1Cl	Bead autofluor 19482
COC(=O)[C@]12C[C@H](CC(=O)NCc3ccccc3)C(=O)N(Cc3ccco3)C1=C[C@H](COCc1ccccc1)O[C@@H]2C	none (no result: BoNT A protease, Bead autofluor, BoNT-F LC inh, Anthrax LF prot, SARS 3CLpro inh)
O=C(NCCCCNC(=O)c1ccc(Br)s1)c1ccc(Br)s1	BoNT A protease inconclusive, Bead autofluor 20047
C[C@@H]1CCCN1c1ccc2c(c1)OCCCN(C1CC1)S2(=O)=O	none (no result: BoNT A protease, Bead autofluor, BoNT-F LC inh, Anthrax LF prot, SARS 3CLpro inh)
Cc1[nH]n(C(N)=S)c(=O)c1N=Nc1ccc(S(=O)(=O)N2CCCCCC2)cc1	BoNT A protease inconclusive, Bead autofluor 21910
Cc1ccc(Nc2ncccc2C(=O)NCc2cccs2)c(C)c1	BoNT A protease inconclusive, Bead autofluor 21631
COC(=O)[C@]12C[C@H](CC(=O)N3CCN(C(=O)c4ccco4)CC3)C(=O)N(Cc3cccc4ccccc34)C1=C[C@H](C(C)C)O[C@@H]2C1CC1	none (no result: BoNT A protease, Bead autofluor, BoNT-F LC inh, Anthrax LF prot, SARS 3CLpro inh)
COCCCNC(=S)NNC(=S)Nc1ccccc1	none
Cc1ccccc1-n1c(O)c(/C=C2/C(c3ccccc3)=Nc3ccccc32)c(=O)[nH]c1=O	BoNT A protease 47
O=C(NCC1CCCO1)c1cc2n(n1)C(C(F)(F)F)CC(c1ccc(Br)cc1)N2 (centres undefined)	BoNT A protease inconclusive, Bead autofluor 20177
Cc1ccc(OCC(=O)N(Cc2nnc(-c3ccccc3Cl)o2)C2CC2)cc1C	none (no result: SARS 3CLpro inh)
CC(C)(C)Nc1nc(C(N)=O)nc(N2CCOCC2)n1	Bead autofluor 24325
Cc1ccccc1CN1CCCCC(NC(=O)c2ccc(N(C)C)cc2)C1=O (centres undefined)	none (no result: BoNT A protease, Bead autofluor, BoNT-F LC inh, Anthrax LF prot, SARS 3CLpro inh)
Cc1cc(C(=O)COC(=O)C2=NNC(=O)CC2)c(C)n1-c1ccccc1	Bead autofluor 19448
COc1cc2c(C(=O)N3CCN(C)CC3)c(C)oc2cc1Br	Bead autofluor 19992
